Among the data in PubChem BioAssay are composite z-score and z-score values, retold here.

Each structure is given as a SMILES string. Calls of active or inactive are those of the source.

The nature of test [1]: small molecules captured by biotinylated probe aFSTL3 – biochemical, small-molecule microarray, fluorescence 635/667, stem cell growth factor project, primary screen (AID 1064).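 Further: measures binding of the biotinylated anti-FSTL3 antibody to printed compounds.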 As to conditions: higher = more signal.
The nature of test [2]: binders from COS7 lysate, DM2A8 probe, primary screen, torsin A project, cell lysate, small-molecule microarray, fluorescence 635/667 (AID 1065). The conditions noted are these: higher = more signal, COS7 lysate expressing mutant human TOR1A.
A short description of test [3]: small molecules captured by biotinylated probe aFGF2 – biochemical, small-molecule microarray, fluorescence 635/667, stem cell growth factor project, primary screen (AID 1067).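 Further: measures binding of biotinylated aFGF2 protein to printed compounds on slides; z-score merges feature fluorescence and signal-to-noise across triplicate slides.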 As to conditions: higher = more signal.
Test [4] is described as follows: small molecules captured by biotinylated probe aFGF10 – biochemical, small-molecule microarray, fluorescence 635/667, stem cell growth factor project, primary screen (AID 1071).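 Further: score merges 667 nm spot intensity and signal to noise from triplicate slides.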 As to conditions: higher = more signal.
Test [5] deals with Neurogenic locus notch homolog protein 2 (Homo sapiens) (UniProt Q04721). The test is described as follows: small molecules binding Notch2 protein – biochemical, small-molecule microarray, 635 nm fluorescence, stem cell growth factors, primary screen (AID 1073). The conditions noted are these: higher = more signal.
Neurogenic locus notch homolog protein 2 (Homo sapiens), sequence (Q04721 whole entry, looked up, canonical isoform): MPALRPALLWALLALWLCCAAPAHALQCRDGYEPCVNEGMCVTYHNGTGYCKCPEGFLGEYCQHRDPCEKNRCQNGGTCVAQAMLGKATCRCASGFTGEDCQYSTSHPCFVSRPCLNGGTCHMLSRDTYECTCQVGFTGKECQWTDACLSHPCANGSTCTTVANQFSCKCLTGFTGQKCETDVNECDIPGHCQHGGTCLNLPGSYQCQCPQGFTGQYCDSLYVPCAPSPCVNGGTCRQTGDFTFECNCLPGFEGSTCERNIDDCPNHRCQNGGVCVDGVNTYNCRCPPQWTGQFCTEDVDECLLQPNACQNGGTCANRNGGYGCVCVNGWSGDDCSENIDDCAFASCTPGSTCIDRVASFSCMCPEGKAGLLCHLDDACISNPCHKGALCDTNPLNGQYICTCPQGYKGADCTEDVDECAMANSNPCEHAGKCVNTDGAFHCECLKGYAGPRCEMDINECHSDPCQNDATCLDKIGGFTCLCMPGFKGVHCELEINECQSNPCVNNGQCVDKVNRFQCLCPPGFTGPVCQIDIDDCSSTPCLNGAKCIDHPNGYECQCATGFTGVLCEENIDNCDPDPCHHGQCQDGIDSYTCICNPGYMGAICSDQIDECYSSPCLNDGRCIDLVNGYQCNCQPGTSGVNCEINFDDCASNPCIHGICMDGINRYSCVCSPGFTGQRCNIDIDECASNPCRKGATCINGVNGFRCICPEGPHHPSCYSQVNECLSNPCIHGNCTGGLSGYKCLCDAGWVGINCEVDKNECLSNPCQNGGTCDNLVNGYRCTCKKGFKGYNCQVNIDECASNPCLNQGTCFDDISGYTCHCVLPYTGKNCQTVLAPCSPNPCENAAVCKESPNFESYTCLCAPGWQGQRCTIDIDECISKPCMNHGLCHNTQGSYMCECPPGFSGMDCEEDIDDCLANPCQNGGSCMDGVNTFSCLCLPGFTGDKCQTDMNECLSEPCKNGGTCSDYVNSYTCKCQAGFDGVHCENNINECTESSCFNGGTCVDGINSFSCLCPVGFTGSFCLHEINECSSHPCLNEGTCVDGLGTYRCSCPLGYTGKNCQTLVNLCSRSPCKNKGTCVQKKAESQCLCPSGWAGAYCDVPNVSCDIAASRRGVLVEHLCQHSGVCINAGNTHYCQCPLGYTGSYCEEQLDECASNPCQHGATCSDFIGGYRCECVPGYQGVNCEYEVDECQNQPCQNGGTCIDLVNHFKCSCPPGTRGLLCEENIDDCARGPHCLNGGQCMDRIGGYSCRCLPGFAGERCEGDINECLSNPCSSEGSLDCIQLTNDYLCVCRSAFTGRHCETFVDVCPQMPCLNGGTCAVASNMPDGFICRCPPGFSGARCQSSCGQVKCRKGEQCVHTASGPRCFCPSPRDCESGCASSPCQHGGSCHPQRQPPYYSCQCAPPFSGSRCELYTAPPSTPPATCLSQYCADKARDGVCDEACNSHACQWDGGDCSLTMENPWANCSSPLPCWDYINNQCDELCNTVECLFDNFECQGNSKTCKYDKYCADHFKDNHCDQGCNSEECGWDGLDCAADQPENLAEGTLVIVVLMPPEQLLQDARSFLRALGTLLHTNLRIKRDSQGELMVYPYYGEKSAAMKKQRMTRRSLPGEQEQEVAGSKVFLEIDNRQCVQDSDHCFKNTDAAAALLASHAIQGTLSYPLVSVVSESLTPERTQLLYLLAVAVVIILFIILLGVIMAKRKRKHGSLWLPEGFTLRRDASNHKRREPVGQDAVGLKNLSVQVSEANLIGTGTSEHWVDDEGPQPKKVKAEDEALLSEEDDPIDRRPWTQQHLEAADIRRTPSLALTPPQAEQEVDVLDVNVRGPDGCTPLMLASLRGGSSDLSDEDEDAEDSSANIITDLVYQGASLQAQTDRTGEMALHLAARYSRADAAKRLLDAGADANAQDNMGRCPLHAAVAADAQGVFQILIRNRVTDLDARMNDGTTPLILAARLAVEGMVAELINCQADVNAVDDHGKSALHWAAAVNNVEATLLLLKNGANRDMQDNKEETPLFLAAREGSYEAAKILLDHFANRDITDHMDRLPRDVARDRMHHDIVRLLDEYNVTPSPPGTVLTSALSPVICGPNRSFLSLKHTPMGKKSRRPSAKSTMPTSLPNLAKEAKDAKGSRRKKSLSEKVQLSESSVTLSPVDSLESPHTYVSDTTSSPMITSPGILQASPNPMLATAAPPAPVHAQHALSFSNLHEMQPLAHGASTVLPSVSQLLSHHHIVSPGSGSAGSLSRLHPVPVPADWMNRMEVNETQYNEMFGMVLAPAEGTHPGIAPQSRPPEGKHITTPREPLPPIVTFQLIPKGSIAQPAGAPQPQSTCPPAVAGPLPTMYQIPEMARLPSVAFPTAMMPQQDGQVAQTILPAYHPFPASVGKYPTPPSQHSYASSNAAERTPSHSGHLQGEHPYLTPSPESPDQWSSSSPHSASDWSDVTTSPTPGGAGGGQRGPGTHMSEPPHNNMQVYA
In test [6] the target is Pro-neuregulin-1, membrane-bound isoform (Homo sapiens) (UniProt Q02297). In words: small molecules binding neuregulin-1 protein – biochemical, small-molecule microarray, fluorescence 635/667, psychiatric disease protein project, primary screen (AID 1075).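 Further: score combines 667 nm spot fluorescence with signal to noise.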 As to conditions: NRG1 binding, 635 nm fluorescence, higher = more signal.
The subject of test [7] is Neuregulin-1 EGF-like domain. In words: small molecules binding NRG1 EGF domain – biochemical, small-molecule microarray, 635 nm fluorescence, primary screen (AID 1081).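 Further: binding of the protein to compounds printed on small-molecule microarray slides.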 As to conditions: higher = more signal.
Test [8] can be described thus: FRG1 expression reporter modulators in myotubes – cell-based, C2C12 myotubes, firefly/Renilla luciferase, luminescence, FRG1 inhibition for FSHD, primary screen (AID 1084). As to conditions: FRG1 promoter luciferase, higher = more signal, called active from +8 up or from −8 down.
Test [9] can be described thus: small molecules captured by biotinylated probe aFST – biochemical, small-molecule microarray, fluorescence 635/667, stem cell growth factor project, primary screen (AID 1086).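 Further: score merges 667 nm fluorescence with signal-to-noise of each printed compound spot.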 The conditions noted are these: higher = more signal.
Test [10] is described as follows: binders of probe aHhip on microarray, primary screen, stem cell growth factor project, biochemical, small-molecule microarray, fluorescence 635/667 (AID 1087).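 Further: score merges spot fluorescence at 667nm with spot signal to noise ratio.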 As to conditions: higher = more signal.
In test [11] the test system is PRMT1 (protein arginine N-methyltransferase 1). The test is described as follows: small molecules binding arginine methyltransferase PRMT1 – biochemical, small-molecule microarray, 635 nm fluorescence, primary screen (AID 1088).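 Further: binding of Prmt1 protein to compounds spotted on small-molecule microarray slides.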 The conditions noted are these: higher = more signal.
A short description of test [12]: growth effects on S. cerevisiae YJM789 – YJM789 clinical isolate, OD600, 24 h, basal, primary screen (AID 1089).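 Further: growth of clinical yeast isolate S. cerevisiae YJM 789 seeded 1000 cells per well; test concentration not given here.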 The conditions noted are these: higher = more signal, called active from +8 up or from −8 down.
Test [13] is described as follows: S. pombe growth modifiers, basal conditions – strain 972, OD600, 24 h, no modulator, primary screen (AID 1090).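 Further: basal condition with compound alone and no growth modifier present; test concentration not given here.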 The conditions noted are these: S. pombe 972 growth, higher = more signal, called active from +8 up or from −8 down.
A short description of test [14]: budding yeast growth modifiers under rapamycin – strain BY4716, OD600, 96 h, primary screen (AID 1091). Further: test concentration not given here. The conditions noted are these: S. cerevisiae BY4716 + rapamycin, higher = more signal, called active from +8 up or from −8 down.
For test [15], the target named is Torsin-1A-interacting protein 2 (Homo sapiens) (UniProt Q8NFQ8). The test is described as follows: small molecules binding lysate-expressed LULL1 – cell lysate, human LULL1 lysate, 635/667 nm fluorescence, primary screen (AID 1092).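 Further: probe is lysate of COS7 cells overexpressing human LULL1; score merges per-feature 667 nm fluorescence with signal-to-noise.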 The conditions noted are these: small-molecule microarray, hLULL1 lysate binding, 635 nm fluorescence; higher = more signal.
A short description of test [16]: optical density change of DRC41 E. coli – strain DRC41, OD650, 24 h, E. coli filamentation project, primary screen (AID 1093).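 Further: MC1000 strain lacking acrAB efflux and sulA so SOS filamentation is blocked; test concentration not given here.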 The conditions noted are these: E. coli DRC41 growth, higher = more signal, called active from +8 up or from −8 down.
A short description of test [17]: probe aLefty2 binding to arrayed compounds – biochemical, biotinylated probe, 635/667 nm fluorescence, primary screen (AID 1094).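 Further: score merges spot fluorescence near 667 nm with spot signal-to-noise ratio.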 The conditions noted are these: small-molecule microarray, higher = more signal.
In test [18] the test system is Noggin (protein binding on small-molecule microarray). In words: small molecules binding Noggin protein – biochemical, 635/667 nm fluorescence, primary screen (AID 1095).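 Further: score merges 667 nm feature fluorescence with signal to noise over triplicate slides.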 As to conditions: 635 nm fluorescence, higher = more signal.
The target of test [19] is Neurogenic locus notch homolog protein 3 (Homo sapiens) (UniProt Q9UM47). In words: small molecules binding NOTCH3 protein – biochemical, 635/667 nm fluorescence, primary screen (AID 1096). As to conditions: small-molecule microarray, 635 nm fluorescence, higher = more signal.
Neurogenic locus notch homolog protein 3 (Homo sapiens), sequence (Q9UM47 whole entry, looked up): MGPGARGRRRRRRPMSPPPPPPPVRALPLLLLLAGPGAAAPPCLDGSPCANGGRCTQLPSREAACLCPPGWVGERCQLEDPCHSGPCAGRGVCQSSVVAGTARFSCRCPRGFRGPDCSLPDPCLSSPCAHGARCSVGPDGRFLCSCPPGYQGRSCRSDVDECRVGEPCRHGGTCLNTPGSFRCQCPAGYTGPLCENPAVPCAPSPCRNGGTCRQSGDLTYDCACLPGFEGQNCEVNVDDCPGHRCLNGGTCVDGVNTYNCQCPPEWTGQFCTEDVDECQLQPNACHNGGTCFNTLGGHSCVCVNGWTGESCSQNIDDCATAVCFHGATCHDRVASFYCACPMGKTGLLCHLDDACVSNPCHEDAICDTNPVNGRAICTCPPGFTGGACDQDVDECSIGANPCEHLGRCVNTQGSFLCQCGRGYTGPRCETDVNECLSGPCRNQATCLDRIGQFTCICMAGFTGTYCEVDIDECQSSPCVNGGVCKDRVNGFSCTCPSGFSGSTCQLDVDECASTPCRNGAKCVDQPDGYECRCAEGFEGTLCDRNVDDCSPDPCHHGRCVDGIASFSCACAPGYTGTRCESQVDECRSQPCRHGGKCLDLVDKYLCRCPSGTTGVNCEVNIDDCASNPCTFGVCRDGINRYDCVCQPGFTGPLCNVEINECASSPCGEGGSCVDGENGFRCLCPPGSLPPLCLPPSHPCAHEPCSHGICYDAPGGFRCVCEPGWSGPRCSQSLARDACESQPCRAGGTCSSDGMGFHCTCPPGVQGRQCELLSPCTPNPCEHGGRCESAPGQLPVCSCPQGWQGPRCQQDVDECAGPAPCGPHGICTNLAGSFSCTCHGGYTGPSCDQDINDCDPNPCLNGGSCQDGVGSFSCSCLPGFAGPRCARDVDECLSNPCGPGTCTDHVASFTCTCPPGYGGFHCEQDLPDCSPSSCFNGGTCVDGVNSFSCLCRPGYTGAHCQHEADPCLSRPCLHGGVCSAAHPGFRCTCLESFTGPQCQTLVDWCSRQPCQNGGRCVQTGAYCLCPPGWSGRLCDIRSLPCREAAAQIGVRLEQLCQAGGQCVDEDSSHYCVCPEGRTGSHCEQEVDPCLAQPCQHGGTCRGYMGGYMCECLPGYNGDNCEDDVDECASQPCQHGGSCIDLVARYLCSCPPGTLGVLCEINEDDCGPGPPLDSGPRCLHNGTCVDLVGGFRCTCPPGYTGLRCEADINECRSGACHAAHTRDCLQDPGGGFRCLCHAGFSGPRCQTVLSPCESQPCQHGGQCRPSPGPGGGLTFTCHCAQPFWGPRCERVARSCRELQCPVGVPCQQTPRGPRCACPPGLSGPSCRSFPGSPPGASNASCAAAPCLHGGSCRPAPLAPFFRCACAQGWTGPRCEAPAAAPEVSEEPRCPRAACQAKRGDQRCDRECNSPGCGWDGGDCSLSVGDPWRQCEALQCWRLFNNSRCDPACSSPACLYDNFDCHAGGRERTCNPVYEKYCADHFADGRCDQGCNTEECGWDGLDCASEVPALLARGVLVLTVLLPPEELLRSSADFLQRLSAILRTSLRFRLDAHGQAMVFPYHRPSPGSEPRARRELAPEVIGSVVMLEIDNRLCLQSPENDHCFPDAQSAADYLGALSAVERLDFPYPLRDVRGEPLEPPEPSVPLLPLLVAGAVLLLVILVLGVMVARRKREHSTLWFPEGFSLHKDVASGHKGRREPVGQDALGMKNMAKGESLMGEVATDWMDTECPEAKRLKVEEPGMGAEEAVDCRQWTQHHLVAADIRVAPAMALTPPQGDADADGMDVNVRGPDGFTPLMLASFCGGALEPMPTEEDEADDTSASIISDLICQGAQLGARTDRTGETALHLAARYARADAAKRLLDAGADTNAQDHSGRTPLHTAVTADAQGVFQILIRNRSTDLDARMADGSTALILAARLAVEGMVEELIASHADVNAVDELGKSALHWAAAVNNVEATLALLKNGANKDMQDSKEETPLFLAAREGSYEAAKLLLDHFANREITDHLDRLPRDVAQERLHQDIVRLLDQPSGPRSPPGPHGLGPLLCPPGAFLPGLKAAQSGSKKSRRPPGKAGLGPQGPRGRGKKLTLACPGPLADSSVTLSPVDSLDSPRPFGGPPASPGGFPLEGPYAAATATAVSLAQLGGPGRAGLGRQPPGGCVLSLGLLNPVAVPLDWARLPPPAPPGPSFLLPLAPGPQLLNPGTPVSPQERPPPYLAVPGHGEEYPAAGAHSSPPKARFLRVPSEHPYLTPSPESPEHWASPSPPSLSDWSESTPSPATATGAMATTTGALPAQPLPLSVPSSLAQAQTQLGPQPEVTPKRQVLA
Test [20] in a line: probe aEGFR binding to arrayed compounds – biochemical, biotinylated probe, 635/667 nm fluorescence, primary screen (AID 1097).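 Further: probe is a biotinylated anti-EGFR antibody binding compounds printed on slides; score combines fluorescence near 667 nm and signal to noise of each spot.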 The conditions noted are these: small-molecule microarray, higher = more signal.

On to `Cc1ccc(S[C@]2(C(=O)NCC(F)(F)F)CC(=O)N(C3CCCCC3)[C@@H]2c2ccc(CO)cc2I)cc1`, for which the composite z-score in test [1] was -0.203; in test [2], 0.0659; in test [3], 0.0464; in test [4], 0.594; in test [5] it was 1.18; in test [6], 0.405. Besides, the composite z-score amounted to 1.18 in [7]; 0.233 in [9]; 0.213 in [10]; 1.54 in test [11]; 2.82 in [15]; 0.171 in test [17]. For the same molecule, the composite z-score in test [18] was 0.456; in [19] it was 1.14; in [20], 0.0516. Also, the z-score is -2.91 (inactive) in [8]; -0.332 (inactive) in [12]; -0.692 (inactive) in [13]; 1.23 (inactive) in [14]; 0.312 (inactive) in test [16].
For the molecule `COc1ccc([Si](C)(C)[C@@H]2[C@@H](CC(=O)N3Cc4ccccc4C[C@H]3CO)O[C@]3(C(=O)N(Cc4cccc(N5C(=O)c6cccc7cccc5c67)c4)c4ccccc43)[C@H]2C)cc1`, the composite z-score was -0.345 in test [1]; 0.822 in test [2]; -0.0111 in test [3]; 0.659 in [4]; 0.973 in test [5]; 0.828 in [6]. In addition, the composite z-score in test [7] is 1.04; in test [9] it was 0.593; in test [10], 0.0505; in test [11] it was 1.56; in test [15], 1.6; in test [17], -0.0144. The results for the composite z-score in test [18], in test [19] and in test [20] were 1.08, 1.09 and 0.0276, respectively. For the same molecule, the z-score was -1.51 (inactive) in [8]; -0.258 (inactive) in test [12]; 0.93 (inactive) in test [13]; 2.43 (inactive) in test [14]; -0.342 (inactive) in test [16].
Consider `[N-]=[N+]=NCc1ccccc1C[C@@]1(C(=O)N2CCOCC2)N=C(c2ccc(OCCCO)cc2)O[C@@H]1c1ccccc1`, for which the composite z-score in test [1] was 0.458; in test [2], 0.572; in test [3] it was 0.0654; in test [4], 1; in test [5], 1.44; in test [6] it was 1.79. Further, the composite z-score is 1.1 in test [7]; 0.705 in test [9]; 0.0749 in test [10]; 1.42 in test [11]; 3.33 in test [15]; 0.349 in test [17]. For the same molecule, the composite z-score in test [18] was -0.519; in test [19], 0.553; in test [20], 0.801. Moreover, the z-score in [8] is -4.48 (inactive); in [12], -1.11 (inactive); in test [13], -1.72 (inactive); in test [14], 33 (active); in [16], 0.386 (inactive).
In the case of `COc1ccc(CCNC(=O)[C@@]2(Sc3ccc(C)cc3)CC(=O)N(C3Cc4ccccc4C3)[C@@H]2c2ccc(CO)cc2)cc1`, the composite z-score in test [1] was 0.183; in test [2] it was 0.737; in test [3], 0.153; in test [4], -0.0334; in test [5] it was 1.43; in test [6], 0.591. Further, the composite z-score in [7] was found to be 1.29; in test [9], 0.384; in [10], 0.866; in test [11] it was 1.54; in test [15], 1.88; in test [17], 0.0511. In addition, the composite z-score in test [18] was found to be 2.07; in [19] it was 1.02; in test [20] it was 0.0707. In addition, the z-score in test [8] was -3.33 (inactive); in test [12], 0.593 (inactive); in [13], -0.468 (inactive); in [14], 0.707 (inactive); in test [16], -1.79 (inactive).
As to `COCCOC(=O)N1C(=O)[C@@]2(c3cc(C#CC4=CCCCC4)ccc31)[C@H](c1ccc(OCCO)cc1)N1[C@H](c3ccccc3)[C@H](c3ccccc3)OC(=O)[C@H]1[C@@H]2C(=O)N1CCN(c2ncccn2)CC1`, the composite z-score amounted to 0.0516 in [1]; 0.504 in [2]; 0.0664 in test [3]; 0.874 in test [4]; 1.31 in [5]; 0.521 in test [6]. Besides, the composite z-score in test [7] amounted to 1.05; in [9], 0.59; in test [10], 0.0053; in test [11] it was 1.46; in test [15], 1.73; in test [17] it was 0.0444. Also, the composite z-score in test [18] was 0.788; in [19], 1.1; in test [20], 0.0289. Further, the z-score in [8] is -0.64 (inactive); in test [12], 0.372 (inactive); in test [13] it was 1.23 (inactive); in test [14] it was 3.64 (inactive); in test [16], 1.37 (inactive).
As to `COC(=O)c1c2oc(c1C(=O)OC)C(=O)N(Cc1ccccc1)Cc1cn(nn1)C[C@H](Cc1ccccc1)NC(=O)N[C@H](CO)CC2`, the composite z-score in test [1] was -0.462; in [2], -0.277; in [3], -0.105; in [4] it was 0.138; in [5] it was -0.0194; in test [6], 0.229. The composite z-score in [7] was 1.1; in test [9] it was 0.0118; in [10], 0.0092; in test [11], 0.707; in test [15], 1.69; in test [17] it was -0.256. The composite z-score is 0.698 in test [18], 0.43 in test [19] and -0.11 in test [20]. Besides, the z-score in test [8] was -0.736 (inactive); in [12], -3.16 (inactive); in test [13], -1.15 (inactive); in [14], 0.0108 (inactive); in test [16], 0.101 (inactive).
For the molecule `C=C(C(=O)CC[C@@H](OC(C)=O)c1ccc(CO)o1)C(C)C`, the composite z-score in test [1] is -0.0468; in test [2], -0.0472; in [3], -0.08; in [4] it was 0.114; in test [5], 0.17; in test [6], -0.116. The composite z-score in [7] is 0.0816; in test [9] it was -0.105; in test [10] it was 0.0749; in test [11], 1.2; in test [15], 0.288; in [17], -0.186. In addition, the composite z-score in test [18] was 1.28; in test [19], 0.982; in test [20] it was -0.15. The z-score is 0.776 (inactive) in test [8]; -2.4 (inactive) in test [12]; -0.357 (inactive) in test [13]; -0.561 (inactive) in [14]; 0.331 (inactive) in test [16].
For `C[N+](C)(C)CCCCCCNC(=O)[C@H]1C[C@H]2C(=O)NCC(=O)N2[C@H]1c1ccc(O)cc1`, the composite z-score in [1] is -0.411; in [2], 0.71; in [3] it was -0.0973; in test [4], 0.776; in [5], 0.0422; in test [6], 1.52. Further, the composite z-score in test [7] was 1.17; in [9], 0.358; in test [10] it was -0.744; in [11] it was 1.46; in [15], 2.88; in [17], -0.413. The composite z-score in test [18] is 1.6; in [19], 1.05; in test [20], -0.12. Besides, the z-score is 4.03 (inactive) in test [8]; -0.374 (inactive) in test [12]; 0.332 (inactive) in test [13]; -0.489 (inactive) in [14]; 0.376 (inactive) in test [16].
In the case of `COCCCNC(=O)[C@@]1(Cc2ccccc2N=[N+]=[N-])COC(c2ccc(OCCCO)cc2)=N1`, the composite z-score worked out at 0.846 in test [1]; 0.0792 in test [2]; 0.146 in test [3]; 0.805 in [4]; 1 in test [5]; 1.54 in test [6]. Also, the composite z-score was 1.27 in [7]; 0.734 in [9]; -0.274 in test [10]; 1.43 in test [11]; 3.13 in test [15]; 0.219 in [17]. For the same molecule, the composite z-score came out at 0.0137 in test [18], 0.0417 in test [19] and 0.507 in [20]. Moreover, the z-score is 0.554 (inactive) in test [8]; -0.0885 (inactive) in [12]; -1.52 (inactive) in test [13]; 0.0734 (inactive) in test [14]; 1.39 (inactive) in test [16].
